Data on 40 compounds can be found in PubChem BioAssay.

Structures are written as SMILES. Calls of active or inactive are those of the source.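 Rule for the calls: active = GFP response above 150% of the DMSO level; inconclusive = fewer than 70 events counted for a yeast strain; inactive = the rest.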

One test in a line: TOR pathway CIT2 reporter hit retest – S. cerevisiae, GFP fusion, cherry picks, mother/daughter gates, confirmation (AID 2274). The settings on record: S. cerevisiae CIT2-GFP strain, flow cytometry, 3 h; at 10 µM; stronger effect = higher value. Background: In flow cytometry, cells or beads pass a laser one at a time.
On to `Cc1cccn2c(=O)c(/C=C(\C#N)C(N)=O)c(N3CCN(Cc4ccc5c(c4)OCO5)CC3)nc12`, for which the GFP response, % of DMSO was 110% (inactive).
The same measure, in the same setting: with `O=S(=O)(CCN(CCS(=O)(=O)C(F)(F)F)CC1CCCO1)C(F)(F)F` (stereo not given) the figure was 111% (inactive); with `COc1cc(NC(=O)C(C)C)ccc1NC(=O)c1cc2ccccc2o1`, 103% (inactive).
As to `COc1cc(/C=C2/N=C(c3ccccc3)OC2=O)c(F)cc1OCc1ccccc1`, the GFP response, % of DMSO is 106% (inactive).
The same measure, in the same setting: with `Cc1cccc(C)c1OCCOC(=O)c1n[nH]c2ccccc12` the figure was 95% (inactive); with `Cc1ccc(/C=N\NC(=O)c2cc(OCC(F)(F)F)ccc2OCC(F)(F)F)cc1`, 105% (inactive); with `CCOCCCNC(=O)/C(C#N)=C/c1ccc([N+](=O)[O-])o1`, 182% (active).
With `O=c1[nH]c(CN2CCCCC2)nc2c1C1(CCCCC1)Cc1ccccc1-2`, the GFP response, % of DMSO was 99.1% (inactive).
The same measure, in the same setting: with `CSC1=NC(=O)/C(=C/c2ccc(SC)cc2)S1` the figure was 75% (inactive); with `COC(=O)Nc1c(-c2ccccc2)nc2ccccn12`, 101% (inactive).
On to `CCCc1[nH]nc2c1C(c1ccc(O)c(OC)c1)C(C#N)=C(N)O2` (stereo not given), for which the GFP response, % of DMSO was 103% (inactive).
With `CCc1ccc2c(c1)/C(=C/C(=O)c1cccs1)C(=O)N2`, the GFP response, % of DMSO is 91.3% (inactive).
The same measure, in the same setting: with `CCN(C(=O)c1ccccc1Cl)c1ccccc1` the figure was 100% (inactive).
Still for that read-out and setting: next, `COCCNc1c(-c2ccc(O)cc2)nc2ccc(Cl)cn12`: 98.3% (inactive).
`CC(C)(C)c1ccc(C(=O)N/N=C/c2cccc(Cl)c2)cc1`: the GFP response, % of DMSO is 91.7% (inactive).
Same read-out and setting: with `O=C(COC(=O)C1CCN(c2ccc(C(F)(F)F)cn2)CC1)Nc1cccc(F)c1` the figure was 104% (inactive); with `COc1ccc(Cc2nnc(NC(=O)c3ccccc3F)s2)cc1`, 100% (inactive); with `COC(=O)c1cccc(-n2c(CCC(=O)O)ccc2-c2cccs2)c1`, 97.2% (inactive).
Still for that read-out and setting: with `CC(=O)Oc1ccc(/C=c2\sc3ncnn3c2=O)cc1` the figure was 100% (inactive); with `CCNC(=O)c1c(O)c2cccc3c2n(c1=O)CC3`, 98.8% (inactive).
Same read-out and setting: next, `Cc1ccc(C(=O)NNC(=S)NC(=O)c2ccco2)cc1`: 108% (inactive); `CCOC(=O)c1sc(NC(=O)CN2C(=O)c3cccc4cccc(c34)C2=O)nc1C`: 98.3% (inactive).
As for `Cc1ccc(NC(=O)c2ccccc2O)cc1`, the GFP response, % of DMSO is 104% (inactive).
Same read-out and setting: next, `O=C(NCCN1CCOCC1)c1ccc(CS(=O)(=O)Cc2ccccc2F)o1`: 110% (inactive); `Cc1ccc(-n2nnnc2C(Cl)(Cl)c2nnnn2-c2ccc(C)cc2)cc1`: 105% (inactive).
Still for that read-out and setting: with `COc1ccc(CC(=O)Oc2ccccc2C)cc1` the figure was 96.4% (inactive).
Same read-out and setting: next, `Cc1ccc(S(=O)(=O)N(Cc2ccccc2)Cc2ccco2)cc1`: 106% (inactive); `Cc1cc(NC(=O)c2cccnc2Cl)ccc1NC(=O)c1cc2ccccc2o1`: 103% (inactive); `Cc1ccc(NC(=O)CCCSc2nc3ccccc3[nH]2)cc1`: 113% (inactive).
In the case of `Cc1ccc(C(=O)Sc2cccccc2=O)cc1`, the GFP response, % of DMSO is 90.9% (inactive).
The same measure, in the same setting: with `COc1ccccc1-c1noc(CCC(=O)Nc2cccc(C(F)(F)F)c2)n1` the figure was 100% (inactive).
Turning to `Nc1cccnc1S(=O)(=O)c1ccccc1`, the GFP response, % of DMSO was 99.1% (inactive).
Same read-out and setting: with `O=C(O)CCc1ccc(-c2ccccc2)o1` the figure was 94% (inactive); with `Nc1nc(SCC(=O)Nc2cc(C(F)(F)F)ccc2N2CCOCC2)n[nH]1`, 99.7% (inactive); with `Cc1ncc2c(n1)-c1cc(F)ccc1SC2`, 113% (inactive).
On the same count and under the same terms, next, `Cc1ccc2c(c1)c(/C=C/c1cc[n+](C)cc1)c(C)n2C`: 184% (active); `COc1ccc(CCNC2=C(Cl)C(=O)N(CCc3ccc(OC)c(OC)c3)C2=O)cc1OC`: 95% (inactive).
Regarding `Cc1cccc(NC(=S)NCC23C=CC(O2)C2C(=O)N(c4ccc(Cl)cc4)C(=O)C23)c1` (stereo not given), the GFP response, % of DMSO is 104% (inactive).
Regarding `O=C(CSc1nnc(-c2ccccn2)n1Cc1ccccc1)N1CCOCC1`, the GFP response, % of DMSO was 104% (inactive).
`COc1ccc(-c2nc(-c3ccccc3OC)no2)cc1OC`: the GFP response, % of DMSO is 94.4% (inactive).

The same test, now with this note: S. cerevisiae CIT2-GFP strain, flow cytometry, 3 h; measured here: daughter cell gate; at 10 µM; stronger effect = higher value.
In the case of `Cc1cccn2c(=O)c(/C=C(\C#N)C(N)=O)c(N3CCN(Cc4ccc5c(c4)OCO5)CC3)nc12`, the GFP response, % of DMSO was determined as 110%.
On the same count and under the same terms, next, `O=S(=O)(CCN(CCS(=O)(=O)C(F)(F)F)CC1CCCO1)C(F)(F)F` (stereo not given): 115%; `COc1cc(NC(=O)C(C)C)ccc1NC(=O)c1cc2ccccc2o1`: 101%; `COc1cc(/C=C2/N=C(c3ccccc3)OC2=O)c(F)cc1OCc1ccccc1`: 105%.
On to `Cc1cccc(C)c1OCCOC(=O)c1n[nH]c2ccccc12`, for which the GFP response, % of DMSO was found to be 96.4%.
The same measure, in the same setting: next, `Cc1ccc(/C=N\NC(=O)c2cc(OCC(F)(F)F)ccc2OCC(F)(F)F)cc1`: 108%; `CCOCCCNC(=O)/C(C#N)=C/c1ccc([N+](=O)[O-])o1`: 114%; `O=c1[nH]c(CN2CCCCC2)nc2c1C1(CCCCC1)Cc1ccccc1-2`: 96.5%.
On the same count and under the same terms, with `CSC1=NC(=O)/C(=C/c2ccc(SC)cc2)S1` the figure was 78.1%; with `COC(=O)Nc1c(-c2ccccc2)nc2ccccn12`, 99.1%; with `CCCc1[nH]nc2c1C(c1ccc(O)c(OC)c1)C(C#N)=C(N)O2` (stereo not given), 101%.
The same measure, in the same setting: next, `CCc1ccc2c(c1)/C(=C/C(=O)c1cccs1)C(=O)N2`: 91.5%; `CCN(C(=O)c1ccccc1Cl)c1ccccc1`: 101%.
In the case of `COCCNc1c(-c2ccc(O)cc2)nc2ccc(Cl)cn12`, the GFP response, % of DMSO stood at 99.1%.
On the same count and under the same terms, with `CC(C)(C)c1ccc(C(=O)N/N=C/c2cccc(Cl)c2)cc1` the figure was 92.3%.
Still for that read-out and setting: with `O=C(COC(=O)C1CCN(c2ccc(C(F)(F)F)cn2)CC1)Nc1cccc(F)c1` the figure was 108%; with `COc1ccc(Cc2nnc(NC(=O)c3ccccc3F)s2)cc1`, 99.7%; with `COC(=O)c1cccc(-n2c(CCC(=O)O)ccc2-c2cccs2)c1`, 96.8%.
In turn, `CC(=O)Oc1ccc(/C=c2\sc3ncnn3c2=O)cc1` showed a GFP response, % of DMSO of 103%.
Same read-out and setting: next, `CCNC(=O)c1c(O)c2cccc3c2n(c1=O)CC3`: 101%; `Cc1ccc(C(=O)NNC(=S)NC(=O)c2ccco2)cc1`: 114%.
Same read-out and setting: next, `CCOC(=O)c1sc(NC(=O)CN2C(=O)c3cccc4cccc(c34)C2=O)nc1C`: 101%; `Cc1ccc(NC(=O)c2ccccc2O)cc1`: 106%; `O=C(NCCN1CCOCC1)c1ccc(CS(=O)(=O)Cc2ccccc2F)o1`: 108%.
The same measure, in the same setting: next, `Cc1ccc(-n2nnnc2C(Cl)(Cl)c2nnnn2-c2ccc(C)cc2)cc1`: 106%; `COc1ccc(CC(=O)Oc2ccccc2C)cc1`: 96.4%; `Cc1ccc(S(=O)(=O)N(Cc2ccccc2)Cc2ccco2)cc1`: 105%.
For the compound `Cc1cc(NC(=O)c2cccnc2Cl)ccc1NC(=O)c1cc2ccccc2o1`, the GFP response, % of DMSO came out at 97.4%.
The same measure, in the same setting: with `Cc1ccc(NC(=O)CCCSc2nc3ccccc3[nH]2)cc1` the figure was 111%.
On the same count and under the same terms, with `Cc1ccc(C(=O)Sc2cccccc2=O)cc1` the figure was 93.7%.
Regarding `COc1ccccc1-c1noc(CCC(=O)Nc2cccc(C(F)(F)F)c2)n1`, the GFP response, % of DMSO amounted to 101%.
On the same count and under the same terms, next, `Nc1cccnc1S(=O)(=O)c1ccccc1`: 99.7%; `O=C(O)CCc1ccc(-c2ccccc2)o1`: 95.4%; `Nc1nc(SCC(=O)Nc2cc(C(F)(F)F)ccc2N2CCOCC2)n[nH]1`: 99.1%.
The same measure, in the same setting: with `Cc1ncc2c(n1)-c1cc(F)ccc1SC2` the figure was 116%.
The compound `Cc1ccc2c(c1)c(/C=C/c1cc[n+](C)cc1)c(C)n2C` returned a GFP response, % of DMSO of 191%.
On the same count and under the same terms, next, `COc1ccc(CCNC2=C(Cl)C(=O)N(CCc3ccc(OC)c(OC)c3)C2=O)cc1OC`: 98.3%; `Cc1cccc(NC(=S)NCC23C=CC(O2)C2C(=O)N(c4ccc(Cl)cc4)C(=O)C23)c1` (stereo not given): 104%.
On the same count and under the same terms, with `O=C(CSc1nnc(-c2ccccn2)n1Cc1ccccc1)N1CCOCC1` the figure was 105%; with `COc1ccc(-c2nc(-c3ccccc3OC)no2)cc1OC`, 95.6%.
